Source: PubChem BioAssay
ELG1 DNA repair: qHTS screen for small molecules that inhibit ELG1-dependent DNA repair in human embryonic kidney (HEK293T) cells expressing luciferase-tagged ELG1. HEK293T ELG1-luciferase reporter, luminescence, 16 h; DNA damage induced by 5-fluorouridine. Potency, µM (highest dose often 46.1 µM), most hits filed as inhibitors. hit rate 2.3% among 330,000; note: nearly all actives have a fitted effect of over 55% in size
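Reporter activity after DNA damage by 5-fluorouridine is monitored. Compound-treated cells incubate 16 hr at 37 °C, then ONE-Glo is added for 30 min before luminescence reading.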
IL1B secr inh: qHTS for Inhibitors of Inflammasome Signaling: IL-1-beta AlphaLISA Primary Screen; hit rate 4.7% among 360,000; AID 743279, 2014; THP-1 LPS/ATP IL-1B secretion, AlphaLISA, 16 h; hits give low values; activity change, % at 57.5 µM; in the data active = activity change below about -50%; inconclusive = mostly about -30% to -49%
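Secreted IL-1B measured by AlphaLISA bead assay after 16 h compound exposure of THP-1 cells; compounds (final up to 57.5 uM) added 1 h before LPS (250 ng/mL) and ATP (1.25 mM) stimulation; lower signal means less secretion.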
TDP1 cell CPT: qHTS for Inhibitors of human tyrosyl-DNA phosphodiesterase 1 (TDP1): qHTS in cells in presence of CPT; chicken DT40 Tdp1-/-;hTDP1 cells + 20 nM CPT, ATP luminescence, 48 h; Potency, µM (top dose mostly 46.2 µM), most hits filed as inhibitors; AID 686979, 2013; hit rate 12% among 420,000; note: nearly all actives have a fitted effect of over 55% in size
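Chicken DT40 Tdp1-/- cells stably complemented with human TDP1 were seeded at 400 cells/well in medium containing 20 nM camptothecin, exposed to pin-transferred compounds, and grown at 37 °C for at least 48 hr. Viability was read as ATP luminescence.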
DT40 TDP1 no CPT: qHTS for Inhibitors of human tyrosyl-DNA phosphodiesterase 1 (TDP1): qHTS in cells in absence of CPT. DT40 Tdp1-/- hTDP1 cells, no CPT, ATP luminescence, 48 h. Potency, µM (titrated, usually from 46.2 µM), hits mostly inhibitors. hit rate 15% among 420,000. AID 686978, 2013; note: nearly all actives have a fitted effect of over 55% in size
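Growth kinetics read by CellTiter-Glo luminescence after ≥48 hr at 37 °C. Cells: DT40 Tdp1-/- stably carrying human TDP1, 400 per well, compound exposure in the absence of CPT (DMSO vehicle).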
RORgamma inh: qHTS for inhibitors of ROR gamma transcriptional activity. hit rate 5.4% among 310,000. Drosophila S2 Gal4-RORgamma UAS-luciferase reporter, 20 h. Nuclear receptor ROR-gamma (Mus musculus), P51450. Potency, µM (series often up to 53.6 µM), usual class: inhibitors. AID 2551, 2010; note: nearly all actives have a fitted effect of over 60% in size
Target sequence (P51450 whole entry, looked up, the tested form may be a part): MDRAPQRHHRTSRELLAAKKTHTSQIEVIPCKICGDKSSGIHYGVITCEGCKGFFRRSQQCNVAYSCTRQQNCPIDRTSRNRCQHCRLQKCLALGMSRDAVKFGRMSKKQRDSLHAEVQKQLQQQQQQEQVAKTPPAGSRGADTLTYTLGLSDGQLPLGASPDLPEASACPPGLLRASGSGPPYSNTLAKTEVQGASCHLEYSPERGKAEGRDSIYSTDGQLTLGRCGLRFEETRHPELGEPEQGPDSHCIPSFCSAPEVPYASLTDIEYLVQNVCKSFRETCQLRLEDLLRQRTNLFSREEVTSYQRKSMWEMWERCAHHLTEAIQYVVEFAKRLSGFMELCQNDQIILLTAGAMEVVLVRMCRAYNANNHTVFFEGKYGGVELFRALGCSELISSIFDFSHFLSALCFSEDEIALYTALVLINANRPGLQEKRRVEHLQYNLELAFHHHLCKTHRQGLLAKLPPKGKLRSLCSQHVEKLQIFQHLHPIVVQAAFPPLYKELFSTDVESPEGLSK
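Stable Schneider cell line, Gal4 DNA-binding domain fused to ROR gamma, UAS-luciferase. Cmpd 1 hr RT → CuSO4 700 uM final → 20 hr RT → luciferase reagent 10 min → luminescence.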
VP16 counter: VP16 counterscreen qHTS for inhibitors of ROR gamma transcriptional activity. Drosophila S2 Gal4-VP16 UAS-luciferase, luminescence, 20 h. Potency, µM (highest dose often 53.6 µM), actives largely listed as inhibitors. hit rate 3.5% among 310,000;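 note: Gal4-VP16 expression switched on by copper sulfate through the metallothionein promoter; nearly all actives have a fitted effect of over 50% in size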
A number is an active result; . = inactive; ? = inconclusive; / = not tested or not shown; [ ] = remark or other dose. Compounds with a hit are over-represented: about 21% of the library has one in this group of screens. Unless noted, calls come from the whole dose curve; as a rule, active = well fitted curve in the direction sought with a large enough effect; inconclusive = small, poorly fitted or top-dose-only effect, or another doubt; inactive = no such curve, though single readings can be large; an effect the other way counts as inactive or inconclusive.

SMILES	ELG1 DNA repair	IL1B secr inh	TDP1 cell CPT	DT40 TDP1 no CPT	RORgamma inh	VP16 counter
Cc1ccc(NC(=O)CN2C(=O)c3ccccc3Sc3ccc(C(=O)N4CCOCC4)cc32)c(Cl)c1	/	/	.	?	/	/
COc1ccc(C)cc1NC(=O)CN1CCN(S(=O)(=O)c2ccc(Cl)cc2)CC1	.	.	?	?	.[0.365 µM]	/
Nc1ncnc(NCc2ccccc2)c1[N+](=O)[O-]	10µM	.	.	.	.	.
O=C(O)c1ccccc1C(=O)N1CCN(c2ccccc2)CC1	.	.	.	.	.	.
CCc1ccccc1S(=O)(=O)Cc1ccc(C(=O)NC2CCCC2)o1	.	.	.	.	.	.
O=C(c1ccco1)N1CCN(c2ncnc3scc(-c4ccc(Cl)cc4)c23)CC1	/	.	?	?	/	/
COc1cc(=O)n2c(c1C(=O)NCc1ccco1)CCN(C(=O)c1ccc(C)c(C)c1)CC2	/	/	.[9.04 µM]	.	/	/
CCN(CC)C(=O)CSc1nc(O)c(Cc2ccccc2)c(=O)n1-c1ccccc1	.	.	.	?	.	.
Cc1cccc(COCC(CC(C)C)N2CCN(C(=O)c3ccc(C(C)(C)C)cc3)CCC2=O)c1 (stereo unspecified)	?	-73.4	?	18.4µM	.	.
COc1ccccc1/C=C/c1cnccn1	/	/	.	?	/	/
Cc1sc2ncn(CC(=O)NCCCN3CC(C)CC(C)C3)c(=O)c2c1S(=O)(=O)N1CC(C)CC(C)C1 (stereo unspecified)	.	.	18.4µM	?	.	.
CSCC[C@H](NC(=O)Cc1c(C)c2cc3c4c(oc3cc2oc1=O)CCCC4)C(=O)O	?	.	.	.	.	.
O=C(NCc1ccc(Cl)cc1)C1CCN(S(=O)(=O)c2ccc(N3CCCC3=O)cc2)CC1	.	.	10µM	?	.	.
CS(=O)(=O)c1ccc(Nc2nc(C(N)Cc3ccc(F)cc3)cs2)cc1 (stereo unspecified)	/	.	16µM	21µM	/	/
O=C(Nc1ccc(SC(F)F)cc1)c1cc(-c2ccc3c(c2)OCCO3)on1	/	/	.	.	/	/
S=c1nc2ccccc2c2nc(-c3ccccc3)[nH]n12	?	.	21µM	9.2µM	0.089µM	0.35µM
CCOc1ccc(N(CC)C(=O)Cn2cnc3sc(C)c(S(=O)(=O)N4CCN(c5ncccn5)CC4)c3c2=O)cc1	/	/	13µM	9.2µM	/	/
CCNc1ccc(Br)cc(C(=O)/C=C/c2ccc3c(c2)OCO3)c1=O	.	.	29.1µM	?	.	.
CCc1c(C)nc2cc(-c3ccc(OC)c(OC)c3)nn2c1N1CCCC1	13µM	?	?	23µM	.	?
COc1ccc2oc(C(=O)NC3(C)CCS(=O)(=O)C3)c(C)c2c1 (stereo unspecified)	.	.	.	.	/	/
O=c1[nH]c(SCc2ccc(Cl)cc2)nc2ccccc12	.	.	.	.	.	.
O=C(Cc1ccccc1)N/N=C/c1ccc2cccc(O)c2n1	.	.	2.1µM	2.6µM	7.9µM	?
CN(C)c1ncnc2c1ncn2[C@H]1CN(Cc2ccc(Cl)cc2)C[C@@H](CO)O1	/	.	?	.	/	/
Cc1csc(NC(=O)CSc2ccc(-c3ccccn3)nn2)n1	?	.	?	26µM	.	.
O=S(=O)(c1ccccc1)N1CCC2(CC1)CN(c1ccccc1)C2	/	/	.	?	.	.
SMILES	ELG1 DNA repair	IL1B secr inh	TDP1 cell CPT	DT40 TDP1 no CPT	RORgamma inh	VP16 counter
COc1cccc(/C=N/Nc2ncnc3scc(-c4ccccc4)c23)c1OC	15µM	-67	?	18µM	4µM	3.2µM
O=C(Nc1cc(Cl)cc(Cl)c1)c1ccc(F)c(S(=O)(=O)N2CCCC2)c1	/	/	16.4µM	20.6µM	/	/
CCCSc1ncc(Cl)c(C(=O)NCc2ccc(OC)cc2)n1	/	/	.	?	/	/
CS(=O)(=O)c1ccc(Nc2nc(C(N)Cc3ccccc3)cs2)cc1 (stereo unspecified)	/	.	?	21µM	/	/
O=C(CSc1nc2ccccc2c(=O)n1-c1ccccc1)NCc1ccco1	.	.	.	?	.	.
COc1ccc(NC(=O)Cn2c(=O)oc3cc(S(=O)(=O)N4CCCC4)ccc32)c(OC)c1	.	.	?	?	.	.
CCO	/	/	/	/	.	.
COc1cc(C(=O)NCc2ccc(S(N)(=O)=O)cc2)ccc1OCC(=O)Nc1cccc(C(F)(F)F)c1	.	.	.	?	/	/
COc1cccc(CN(C)C[C@@H]2OCc3cnnn3CCCC(=O)N([C@@H](C)CO)C[C@H]2C)c1	/	.	.	.	/	/
S=C1NCN(C2CCCCC2)CN1CCc1ccccc1	.	.	?	?	2.8µM	4µM
O=C(NCCCN1CCOCC1)c1ccc(Br)cc1	?	.	.	.	.	.
